Source: PubChem BioAssay (NCATS)
Results filed as inconclusive are left out. Entries that show only a call come without a potency. Activity calls are given as the source filed them. Calls follow the shape of the dose curve; as a rule, active = well fitted cell-killing curve with a large enough effect; inconclusive = small, poorly fitted or top-dose-only effect, or effect the other way; inactive = flat fitted curve, though single readings scatter. Where a SMILES comes first, the peptide text is derived from it. [ ]: non-standard residue; d: D form. pGlu = O=C1CC[C@@H](C(=O)O)N1
Potency is read from the fitted curve at half-maximal effect.

Each compound was assayed on HeLa (assay: Primary qHTS to identify gynecologic anti-cancer compounds using libraries of approved drugs and bioactive compounds (AID 1345084; also: nearly all actives have a fitted effect of over 55% in size)). Settings: Gynecologic cancer cell panel viability, ATPlite luminescence, 48 h; series mostly up to 57.5 µM.
Summary of the method: (§1)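 Five-concentration response, 48 h; readout is ATP-driven luciferase luminescence.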
`CCCCCN(CCCOC)C(=O)C(CCC(=O)O)NC(=O)c1ccc(Cl)c(Cl)c1` (centres undefined) was tested, and the Potency was “inactive”.
For `CCCCCCn1c(=O)c2c(ncn2C)n(C)c1=O`, the Potency was “inactive”.
With `CCCc1ncc(C(=O)O)s1` the Potency was “inactive”.
With `C/C(=N/NC(=O)c1ccncc1)C(=O)O` the Potency was “inactive”.
In the case of `COC(=O)/C=C(/C)N`, the Potency is reported as “inactive”.
For `NS(=O)(=O)c1cc2c(cc1Cl)CN(C1CCCCC1)C2=O`, the Potency was “inactive”.
`O=C1NC(c2ccccc2)(c2ccccc2)C(=O)N1COP(=O)(O)O` was tested, and the Potency was “inactive”.
`CCc1cccc2c(CCO)c[nH]c12` was tested, and the Potency was “inactive”.
With `CCCCC(CC)CNC(=O)CC(C)OC(=O)CCC(=O)O` (centres undefined) the Potency was “inactive”.
With `O=C(O)c1ccc(OCCN2CCCCC2)cc1` the Potency was “inactive”.
For `CCCC(=O)O[C@]1(C(=O)CC)CC[C@H]2[C@@H]3CCC4=CC(=O)CC[C@]4(C)[C@H]3[C@@H](O)C[C@@]21C`, the Potency was “inactive”.
In the case of `CC(C)N(CCC(=O)c1ccc2ccccc2c1)Cc1ccccc1`, the Potency is reported as “inactive”.
With `COC(=O)CCCCC(CCSS/C(CCO)=C(\C)N(C=O)Cc1cnc(C)nc1N)SC(C)=O` (centres undefined) the Potency was “inactive”.
With `O=C1CC2(CCCC2)CC(=O)N1` the Potency was “inactive”.
`CCCCOCCOC(=O)c1cccnc1` was tested, and the Potency was “inactive”.
In the case of `CC(=O)N[C@@H](CO)C(=O)N[C@@H](CC(=O)O)C(=O)N[C@@H](CCCCN)C(=O)N1CCC[C@H]1C(=O)O` (Ac-SDKP-OH), the Potency is reported as “inactive”.
`CC(=O)O[C@@H]1CC2C3CCc4cc(OC(=O)c5ccccc5)ccc4C3CCC2(C)[C@H]1OC(C)=O` (some centres undefined) was tested, and the Potency was “inactive”.
`Cc1ccc2c(Cl)cc(Cl)c(O)c2n1` was tested, and the Potency was “inactive”.
`CC(Oc1c(Cl)cccc1Cl)C1=NCCN1` (centres undefined) was tested, and the Potency was “inactive”.
`N#CC1(c2ccc(F)cc2)CCC(=O)CC1` was tested, and the Potency was “inactive”.
`CC1(C)OC(=O)Nc2ccc(Br)cc21` was tested, and the Potency was 10 µM (active).
`Cc1cccc(C)c1NC(=O)c1ccc(N)cc1` was tested, and the Potency was “inactive”.
In the case of `Cc1cccc(OCC(O)CNC(C)(C)C)c1C` (centres undefined), the Potency is reported as “inactive”.
In the case of `Cc1coc2ccccc2c1=O`, the Potency is reported as “inactive”.
For `COC(=O)c1cc(Cl)c(NC(C)=O)cc1OC`, the Potency was “inactive”.
With `CSCC[C@H](NC(=O)[C@H](Cc1c[nH]c2ccccc12)NC(=O)CCNC(=O)OC(C)(C)C)C(=O)N[C@@H](CC(=O)O)C(=O)N[C@@H](Cc1ccccc1)C(N)=O` the Potency was “inactive”.
`CC(C)C(=O)OCc1cccc(OC(=O)[C@@H]2N3C(=O)[C@@H](NC(=O)Cc4ccccc4)[C@H]3SC2(C)C)c1` was tested, and the Potency was “inactive”.
With `COC(=O)c1ccc(NC(C)=O)cc1OC` the Potency was “inactive”.
With `Cc1[nH]cnc1-c1ccc(Cl)cc1` the Potency was “inactive”.
`Cc1ccc(C(=O)C(=O)O)cc1C` was tested, and the Potency was “inactive”.
For `COc1ccc(CCC(C)=O)cc1`, the Potency was “inactive”.
For `Cc1sccc1Br`, the Potency was “inactive”.
In the case of `CCc1cc2cc(OC)c(OC)cc2c(Cc2ccccc2)n1`, the Potency is reported as “inactive”.
In the case of `Cc1ccc(C(C)OC(=O)C2(C)CCC(C(=O)O)C2(C)C)cc1` (centres undefined), the Potency is reported as “inactive”.
With `Fc1ccc(C(c2ccc(F)cc2)N2CCNCC2)cc1` the Potency was “inactive”.
For `CCOC(=O)Oc1ccc(CCNC(=O)[C@H](CCSC)NC(C)=O)cc1OC(=O)OCC`, the Potency was “inactive”.
With `CCNC(=O)[C@@H]1CCCN1C(=O)[C@H](CCCN=C(N)N)NC(=O)[C@H](CC(C)C)NC(=O)CNC(=O)[C@H](Cc1ccc(O)cc1)NC(=O)[C@H](CO)NC(=O)[C@H](Cc1c[nH]c2ccccc12)NC(=O)[C@H](Cc1cnc[nH]1)NC(=O)[C@@H]1CCC(=O)N1` ([pGlu]HWSYGLRP-NHEt) the Potency was “inactive”.

The compounds below were run on Hek293T in the same assay as above. Settings: Gynecologic cancer cell panel viability, ATPlite luminescence, 48 h, control line for the selectivity index; series mostly up to 57.5 µM.
Summary of the method: as §1
In the case of `CCCCCN(CCCOC)C(=O)C(CCC(=O)O)NC(=O)c1ccc(Cl)c(Cl)c1` (centres undefined), the Potency is reported as “inactive”.
With `CCCCCCn1c(=O)c2c(ncn2C)n(C)c1=O` the Potency was “inactive”.
With `CCCc1ncc(C(=O)O)s1` the Potency was “inactive”.
In the case of `C/C(=N/NC(=O)c1ccncc1)C(=O)O`, the Potency is reported as “inactive”.
With `COC(=O)/C=C(/C)N` the Potency was “inactive”.
With `NS(=O)(=O)c1cc2c(cc1Cl)CN(C1CCCCC1)C2=O` the Potency was “inactive”.
With `O=C1NC(c2ccccc2)(c2ccccc2)C(=O)N1COP(=O)(O)O` the Potency was “inactive”.
For `CCc1cccc2c(CCO)c[nH]c12`, the Potency was “inactive”.
In the case of `CCCCC(CC)CNC(=O)CC(C)OC(=O)CCC(=O)O` (centres undefined), the Potency is reported as “inactive”.
`O=C(O)c1ccc(OCCN2CCCCC2)cc1` was tested, and the Potency was “inactive”.
In the case of `CCCC(=O)O[C@]1(C(=O)CC)CC[C@H]2[C@@H]3CCC4=CC(=O)CC[C@]4(C)[C@H]3[C@@H](O)C[C@@]21C`, the Potency is reported as “inactive”.
For `CC(C)N(CCC(=O)c1ccc2ccccc2c1)Cc1ccccc1`, the Potency was “inactive”.
`COC(=O)CCCCC(CCSS/C(CCO)=C(\C)N(C=O)Cc1cnc(C)nc1N)SC(C)=O` (centres undefined) was tested, and the Potency was “inactive”.
`O=C1CC2(CCCC2)CC(=O)N1` was tested, and the Potency was “inactive”.
With `CCCCOCCOC(=O)c1cccnc1` the Potency was “inactive”.
For `CC(=O)N[C@@H](CO)C(=O)N[C@@H](CC(=O)O)C(=O)N[C@@H](CCCCN)C(=O)N1CCC[C@H]1C(=O)O` (Ac-SDKP-OH), the Potency was “inactive”.
With `CC(=O)O[C@@H]1CC2C3CCc4cc(OC(=O)c5ccccc5)ccc4C3CCC2(C)[C@H]1OC(C)=O` (some centres undefined) the Potency was “inactive”.
In the case of `Cc1ccc2c(Cl)cc(Cl)c(O)c2n1`, the Potency is reported as “inactive”.
For `CC(Oc1c(Cl)cccc1Cl)C1=NCCN1` (centres undefined), the Potency was “inactive”.
`N#CC1(c2ccc(F)cc2)CCC(=O)CC1` was tested, and the Potency was “inactive”.
In the case of `CC1(C)OC(=O)Nc2ccc(Br)cc21`, the Potency is reported as “inactive”.
For `Cc1cccc(C)c1NC(=O)c1ccc(N)cc1`, the Potency was “inactive”.
With `Cc1cccc(OCC(O)CNC(C)(C)C)c1C` (centres undefined) the Potency was “inactive”.
For `Cc1coc2ccccc2c1=O`, the Potency was “inactive”.
For `COC(=O)c1cc(Cl)c(NC(C)=O)cc1OC`, the Potency was “inactive”.
For `CSCC[C@H](NC(=O)[C@H](Cc1c[nH]c2ccccc12)NC(=O)CCNC(=O)OC(C)(C)C)C(=O)N[C@@H](CC(=O)O)C(=O)N[C@@H](Cc1ccccc1)C(N)=O`, the Potency was “inactive”.
For `CC(C)C(=O)OCc1cccc(OC(=O)[C@@H]2N3C(=O)[C@@H](NC(=O)Cc4ccccc4)[C@H]3SC2(C)C)c1`, the Potency was “inactive”.
In the case of `COC(=O)c1ccc(NC(C)=O)cc1OC`, the Potency is reported as “inactive”.
In the case of `Cc1[nH]cnc1-c1ccc(Cl)cc1`, the Potency is reported as “inactive”.
For `Cc1ccc(C(=O)C(=O)O)cc1C`, the Potency was “inactive”.
`COc1ccc(CCC(C)=O)cc1` was tested, and the Potency was “inactive”.
In the case of `Cc1sccc1Br`, the Potency is reported as “inactive”.
`CCc1cc2cc(OC)c(OC)cc2c(Cc2ccccc2)n1` was tested, and the Potency was “inactive”.
With `Cc1ccc(C(C)OC(=O)C2(C)CCC(C(=O)O)C2(C)C)cc1` (centres undefined) the Potency was “inactive”.
With `Fc1ccc(C(c2ccc(F)cc2)N2CCNCC2)cc1` the Potency was “inactive”.
With `CCOC(=O)Oc1ccc(CCNC(=O)[C@H](CCSC)NC(C)=O)cc1OC(=O)OCC` the Potency was “inactive”.
In the case of `CCNC(=O)[C@@H]1CCCN1C(=O)[C@H](CCCN=C(N)N)NC(=O)[C@H](CC(C)C)NC(=O)CNC(=O)[C@H](Cc1ccc(O)cc1)NC(=O)[C@H](CO)NC(=O)[C@H](Cc1c[nH]c2ccccc12)NC(=O)[C@H](Cc1cnc[nH]1)NC(=O)[C@@H]1CCC(=O)N1` ([pGlu]HWSYGLRP-NHEt), the Potency is reported as “inactive”.
